Assay results taken from PubChem BioAssay (EPA / NIEHS).
Values joined by “and” are separate entries in the source; they are usually repeats but may differ in a detail not shown here. Identical values can stand only once. Inconclusive results are not listed. More than one record can exist for a structure, and the calls need not agree. Active and inactive are the calls of the source. How the source made its calls, unless noted: active means hit-call score of the fitted dose curve at least 0.9, where 1 is the maximum; inactive means score below 0.9.

Legend:
[1] = target: Glucocorticoid receptor (Homo sapiens) (UniProt P04150); assay: ATG_GR_TRANS: Attagene TRANS-FACTORIAL HepG2 Assay for human Glucocorticoid Receptor (GR) (AID 2282978; active means hit-call score of the fitted dose curve at least 0.9, where 1 is the maximum;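 further: activators score as hits since higher reporter transcript over DMSO is fitted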); settings: HepG2 Attagene TRANS GR reporter, mRNA transcription
Summary of the method: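 Transiently transfected HepG2 cells express chimeric NR-GAL4 proteins acting on GAL4-UAS reporter units. Compounds are applied for 24 h. mRNA induction over DMSO is measured by capillary electrophoresis.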

[2] = target: Bile acid receptor (Homo sapiens) (UniProt Q96RI1); assay: ATG_FXR_TRANS: Attagene TRANS-FACTORIAL HepG2 Assay for Farnesoid X Receptor (FXR) (AID 2282979; active means hit-call score of the fitted dose curve at least 0.9, where 1 is the maximum;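 further: hits raise reporter mRNA above DMSO so AC50 marks FXR activation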); settings: HepG2 Attagene TRANS FXR-GAL4 reporter transcription
Summary of the method: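 After 24 h chemical treatment of transfected HepG2 cells, GAL4-UAS reporter transcripts driven by an exogenous FXR-GAL4 fusion were measured by RT-PCR and capillary electrophoresis. Increases over DMSO were fitted.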

[3] = target: Oxysterols receptor LXR-alpha (Homo sapiens) (UniProt Q13133); assay: ATG_LXRa_TRANS: Attagene TRANS-FACTORIAL HepG2 Assay for human Liver X Receptor alpha (LXRa) (AID 2282980; active means hit-call score of the fitted dose curve at least 0.9, where 1 is the maximum); settings: HepG2 Attagene TRANS reporter, LXRa transactivation
Summary of the method: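 In this multiplexed TRANS system, compounds act on HepG2 cells carrying GAL4-UAS reporter units and a receptor-GAL4 fusion for 24 h. Induced reporter RNA is amplified, fluorescently labelled and sized by capillary electrophoresis, with DMSO as baseline.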

[4] = target: Oxysterols receptor LXR-beta (Homo sapiens) (UniProt P55055); assay: ATG_LXRb_TRANS: Attagene TRANS-FACTORIAL HepG2 Assay for human Liver X Receptor beta (LXRb) (AID 2282981; active means hit-call score of the fitted dose curve at least 0.9, where 1 is the maximum); settings: HepG2 Attagene TRANS GAL4-LXRb reporter, mRNA
Summary of the method: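 After 24 h chemical treatment of transfected HepG2 cells carrying exogenous NR-Gal4 chimeras, reporter mRNA was quantified by fluorescent RT-PCR and capillary electrophoresis; activity taken as increase over DMSO controls.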

[5] = target: Hepatocyte nuclear factor 4-alpha (Homo sapiens) (UniProt P41235); assay: ATG_HNF4a_TRANS: Attagene TRANS-FACTORIAL HepG2 Assay for human Hepatocyte Nuclear Factor 4 alpha (HNF4a) (AID 2282982; active means hit-call score of the fitted dose curve at least 0.9, where 1 is the maximum); settings: HepG2 HNF4a transactivation reporter, mRNA readout
Summary of the method: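 Activity of an exogenous HNF4a–Gal4 fusion scored as induced GAL4-UAS reporter transcripts after 24 h chemical exposure of transfected human HepG2 cells. Read-out via RT-PCR with 6-FAM labelling and capillary electrophoresis; rise over DMSO baseline.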

[6] = ATG_M_06_TRANS: Attagene TRANS-FACTORIAL HepG2 Assay for M06 Transcription Factor (Internal Marker) (AID 2282983; active means hit-call score of the fitted dose curve at least 0.9, where 1 is the maximum;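 further: reporter transcript level by RT-PCR then capillary electrophoresis fluorescence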); settings: HepG2 Attagene TRANS M06 internal marker reporter
Summary of the method: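 Multi-reporter-transfected HepG2, 24 h treatment; reporter transcripts quantified via RT-PCR, primer-extension labelling and CE. DMSO-normalized gain-of-signal fit.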

[7] = target: Transcriptional activator Myb (Homo sapiens) (UniProt P10242); assay: ATG_Myb_CIS: Attagene CIS-FACTORIAL HepG2 Assay for human Myeloblastosis (Myb) Proto-Oncogene Transcription Factor (AID 2282986); settings: HepG2 Attagene CIS-FACTORIAL Myb reporter transcription; actives raise or lower the signal
Summary of the method: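 Using HepG2 liver cells bearing transiently transfected cis-promoter reporter constructs, the assay measures induction or loss of reporter mRNA after 24 hours of dosing. Detection used fluorescently labeled RT-PCR products separated by capillary electrophoresis.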

[8] = target: Nuclear respiratory factor 1 (Homo sapiens) (UniProt Q16656); assay: ATG_NRF1_CIS: Attagene CIS-FACTORIAL HepG2 Assay for human Nuclear Respiratory Factor 1 (NRF1) Orphan Gene (AID 2282987); settings: HepG2 NRF1 cis-element reporter, Attagene multiplex; actives raise or lower the signal
Summary of the method: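 Reporter mRNA induction or loss in HepG2 cells after 24 h dosing; cis-regulated reporter constructs report endogenous transcription-factor activity. Quantified by RT-PCR/capillary electrophoresis fluorescence, DMSO-referenced.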

[9] = target: Myc proto-oncogene protein (Homo sapiens) (UniProt P01106); assay: ATG_Myc_CIS: Attagene CIS-FACTORIAL HepG2 Assay for human Myelocytomatosis (Myc) Proto-Oncogene Transcription Factor (AID 2282990); settings: HepG2, Attagene cis-reporter transcription factor activity; actives raise or lower the signal
Summary of the method: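 After 24 h chemical treatment of HepG2 cells carrying multiplexed cis-regulated reporter constructs, reporter transcripts quantified by RT-PCR and capillary electrophoresis of fluorescent fragments. Gain or loss fitted against DMSO baseline.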

[10] = ATG_NRF2_ARE_CIS: Attagene CIS-FACTORIAL HepG2 Assay for human Nuclear Factor Erythroid 2 Related Factor 2 (NFR2) response to Antioxidant Response Elements (ARE) (AID 2282992); settings: HepG2 Attagene ARE/NRF2 reporter, transcription factor activity; actives raise or lower the signal;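 on AC50: reporter mRNA level measured by RT-PCR and capillary electrophoresis fluorescence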
Summary of the method: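 Endogenous transcription factor activity in human liver HepG2 cells is tracked via a cis-element-driven reporter within a multiplexed set. mRNA induction is read by RT-PCR and capillary electrophoresis after 24 h, with DMSO as baseline.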

[11] = ATG_Oct_MLP_CIS: Attagene CIS-FACTORIAL HepG2 Assay for human Octamer-Binding Transcription Factor (Oct) (AID 2282993); settings: HepG2 Attagene cis-factorial Oct reporter, mRNA; actives raise or lower the signal
Summary of the method: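 Transient MRTU transfection of HepG2 → 24 h compound treatment → RNA isolation, reverse transcription, PCR → 6-FAM primer extension, HpaI digest → capillary electrophoresis. Activity fitted both directions against DMSO.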

[12] = target: Cellular tumor antigen p53 (Homo sapiens) (UniProt P04637); assay: ATG_p53_CIS: Attagene CIS-FACTORIAL HepG2 Assay for human p53 Transcription Factor (AID 2282994); settings: HepG2 p53 cis-element reporter, Attagene mRNA; actives raise or lower the signal
Summary of the method: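 Steps: transfect HepG2 with multiplexed cis reporter constructs; dose chemicals 24 h; extract RNA, reverse-transcribe, PCR-amplify reporter sequences; FAM-label, HpaI-digest, resolve fragments by CE. Activity fitted both directions relative to DMSO.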

[13] = BSK_3C_TissueFactor: BioMAP Diversity Plus: 3C Assay for Tissue Factor Biomarker Activity (AID 2282997); settings: BioMAP 3C HUVEC, tissue factor biomarker readout; actives raise or lower the signal
Summary of the method: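 In this endothelial system, HUVEC are treated for 24 h and Tissue Factor is assessed by ELISA, normalised to DMSO.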

[14] = BSK_3C_uPAR: BioMAP Diversity Plus: 3C Assay for Urokinase-type plasminogen activator receptor (uPAR) Biomarker Activity (AID 2282998); settings: BioMAP 3C HUVEC, uPAR biomarker ELISA; actives raise or lower the signal
Summary of the method: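 ELISA readout of uPAR on human vascular endothelium (umbilical vein primary cells), taken 24 h after chemical dosing. Increases and decreases are both fitted relative to DMSO vehicle.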

[15] = BSK_3C_VCAM1: BioMAP Diversity Plus: 3C Assay for Vascular cell adhesion molecule 1 (VCAM1) Biomarker Activity (AID 2282999); settings: BioMAP 3C HUVEC, VCAM1 ELISA, cytokine-stimulated; actives raise or lower the signal
Summary of the method: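 Activity fitted in both directions relative to DMSO, with ELISA measurement of the surface marker on primary HUVEC (3C) at 24 h post-treatment; parallel SRB staining (0.1% SRB, TCA-fixed, 560 nm) flagged overt cytotoxicity.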

[16] = BSK_4H_Eotaxin3: BioMAP Diversity Plus: 4H Assay for Eotaxin 3 Biomarker Activity (AID 2283000); settings: primary human endothelial cells (HUVEC); actives raise or lower the signal
Summary of the method: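 ELISA quantitation of CCL26 (Eotaxin-3) protein from chemically dosed human vascular endothelial cells at 24 h; increases and decreases both scored relative to DMSO-treated baseline.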

[17] = ATG_M_32_TRANS: Attagene TRANS-FACTORIAL HepG2 Assay for M32 Transcription Factor (Internal Marker) (AID 2282984; active means hit-call score of the fitted dose curve at least 0.9, where 1 is the maximum;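 further: transcript level of a background control reporter unit measured by RT-PCR and capillary electrophoresis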); settings: HepG2 Attagene TRANS M32 internal marker reporter
Summary of the method: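 Internal background reporter in transfected HepG2: after 24 h chemical exposure, RNA reverse-transcribed, reporter cDNA amplified, fluorescently labelled and HpaI-cut, then sized by capillary electrophoresis. Gain of signal fitted against DMSO control.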

[18] = target: Nuclear receptor subfamily 4 group A member 2 (Homo sapiens) (UniProt P43354); assay: ATG_NURR1_TRANS: Attagene TRANS-FACTORIAL HepG2 Assay for human Nuclear Receptor Related Protein 1 (NURR1) (AID 2282985; active means hit-call score of the fitted dose curve at least 0.9, where 1 is the maximum); settings: HepG2 Attagene TRANS reporter, mRNA readout
Summary of the method: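 Reporter transcript induction, measured by RT-PCR with fluorescent labelling, HpaI digestion and capillary electrophoresis, after 24 hr dosing of human HepG2 cells transiently expressing an exogenous NR-Gal4 fusion with GAL4-UAS-driven reporters; DMSO as baseline.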

Measured: AC50

Sequence of Cellular tumor antigen p53 (Homo sapiens) (P04637 whole entry, looked up, the tested form may be a part): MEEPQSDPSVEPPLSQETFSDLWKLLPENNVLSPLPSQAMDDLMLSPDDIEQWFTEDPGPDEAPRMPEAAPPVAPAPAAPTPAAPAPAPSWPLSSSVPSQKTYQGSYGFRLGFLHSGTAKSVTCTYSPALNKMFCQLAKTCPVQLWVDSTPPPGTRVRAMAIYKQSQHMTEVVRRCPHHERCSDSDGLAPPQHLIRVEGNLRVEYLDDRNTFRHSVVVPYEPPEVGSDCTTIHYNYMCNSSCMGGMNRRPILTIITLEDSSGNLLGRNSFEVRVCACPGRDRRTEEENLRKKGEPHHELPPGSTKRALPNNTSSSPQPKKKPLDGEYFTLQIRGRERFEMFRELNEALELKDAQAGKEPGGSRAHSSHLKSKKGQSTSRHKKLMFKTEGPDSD
Sequence of Nuclear respiratory factor 1 (Homo sapiens) (Q16656 whole entry, looked up): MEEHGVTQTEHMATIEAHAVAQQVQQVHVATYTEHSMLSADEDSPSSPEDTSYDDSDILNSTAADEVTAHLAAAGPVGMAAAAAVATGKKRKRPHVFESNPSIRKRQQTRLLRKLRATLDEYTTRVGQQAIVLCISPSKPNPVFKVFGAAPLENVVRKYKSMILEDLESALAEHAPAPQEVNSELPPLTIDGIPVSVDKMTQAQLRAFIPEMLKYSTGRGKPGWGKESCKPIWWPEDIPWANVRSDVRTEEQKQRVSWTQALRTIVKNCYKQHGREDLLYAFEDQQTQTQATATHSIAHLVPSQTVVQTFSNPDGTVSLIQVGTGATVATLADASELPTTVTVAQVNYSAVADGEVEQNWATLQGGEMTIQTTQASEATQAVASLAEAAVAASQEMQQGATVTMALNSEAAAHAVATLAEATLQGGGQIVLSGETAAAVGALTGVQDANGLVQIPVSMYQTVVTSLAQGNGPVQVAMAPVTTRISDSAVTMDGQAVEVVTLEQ
Sequence of Oxysterols receptor LXR-alpha (Homo sapiens) (Q13133 whole entry, looked up, the tested form may be a part): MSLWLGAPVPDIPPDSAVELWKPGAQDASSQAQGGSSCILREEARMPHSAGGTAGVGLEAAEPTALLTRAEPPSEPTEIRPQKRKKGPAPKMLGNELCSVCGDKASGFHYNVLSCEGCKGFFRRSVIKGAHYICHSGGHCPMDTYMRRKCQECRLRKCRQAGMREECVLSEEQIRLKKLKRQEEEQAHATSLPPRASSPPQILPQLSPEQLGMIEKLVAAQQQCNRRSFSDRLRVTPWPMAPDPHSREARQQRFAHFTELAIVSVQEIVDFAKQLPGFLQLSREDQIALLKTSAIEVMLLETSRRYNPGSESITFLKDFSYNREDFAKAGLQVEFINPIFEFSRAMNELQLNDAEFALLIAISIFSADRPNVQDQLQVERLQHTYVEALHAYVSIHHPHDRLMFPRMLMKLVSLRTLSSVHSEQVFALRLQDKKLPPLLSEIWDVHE
Sequence of Glucocorticoid receptor (Homo sapiens) (P04150 whole entry, looked up, the tested form may be a part): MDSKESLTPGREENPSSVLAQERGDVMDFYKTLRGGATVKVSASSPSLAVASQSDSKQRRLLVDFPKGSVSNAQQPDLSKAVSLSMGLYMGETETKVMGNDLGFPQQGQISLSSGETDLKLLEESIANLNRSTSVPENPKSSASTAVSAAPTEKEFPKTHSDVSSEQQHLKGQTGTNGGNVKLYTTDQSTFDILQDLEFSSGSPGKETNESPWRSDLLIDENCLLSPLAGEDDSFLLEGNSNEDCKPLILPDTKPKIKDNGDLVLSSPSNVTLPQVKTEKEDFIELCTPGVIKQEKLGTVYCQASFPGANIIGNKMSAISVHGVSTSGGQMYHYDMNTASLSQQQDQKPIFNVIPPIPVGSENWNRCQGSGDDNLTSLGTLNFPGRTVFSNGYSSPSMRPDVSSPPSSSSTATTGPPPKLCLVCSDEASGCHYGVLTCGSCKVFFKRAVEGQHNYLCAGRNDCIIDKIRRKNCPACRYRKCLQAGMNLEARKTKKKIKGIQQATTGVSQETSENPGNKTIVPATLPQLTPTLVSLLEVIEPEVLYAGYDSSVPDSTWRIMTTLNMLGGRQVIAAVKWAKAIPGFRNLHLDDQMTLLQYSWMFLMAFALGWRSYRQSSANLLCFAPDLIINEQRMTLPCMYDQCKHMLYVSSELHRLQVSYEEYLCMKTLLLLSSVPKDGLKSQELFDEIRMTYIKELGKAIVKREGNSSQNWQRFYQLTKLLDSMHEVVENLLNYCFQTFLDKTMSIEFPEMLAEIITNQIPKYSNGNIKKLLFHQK
Sequence of Oxysterols receptor LXR-beta (Homo sapiens) (P55055 whole entry, looked up, the tested form may be a part): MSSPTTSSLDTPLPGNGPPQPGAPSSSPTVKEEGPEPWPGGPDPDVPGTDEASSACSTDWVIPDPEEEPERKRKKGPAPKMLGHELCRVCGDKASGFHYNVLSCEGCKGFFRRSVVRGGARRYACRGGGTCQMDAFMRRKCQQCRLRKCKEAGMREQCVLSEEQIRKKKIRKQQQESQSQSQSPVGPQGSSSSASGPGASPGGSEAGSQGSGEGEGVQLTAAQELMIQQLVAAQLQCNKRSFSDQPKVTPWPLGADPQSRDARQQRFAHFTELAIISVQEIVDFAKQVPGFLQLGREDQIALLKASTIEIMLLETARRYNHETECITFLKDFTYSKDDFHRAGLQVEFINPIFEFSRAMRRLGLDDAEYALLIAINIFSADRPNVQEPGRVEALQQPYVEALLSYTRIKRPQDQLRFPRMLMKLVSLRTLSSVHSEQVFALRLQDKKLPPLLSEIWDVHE
Sequence of Transcriptional activator Myb (Homo sapiens) (P10242 whole entry, looked up): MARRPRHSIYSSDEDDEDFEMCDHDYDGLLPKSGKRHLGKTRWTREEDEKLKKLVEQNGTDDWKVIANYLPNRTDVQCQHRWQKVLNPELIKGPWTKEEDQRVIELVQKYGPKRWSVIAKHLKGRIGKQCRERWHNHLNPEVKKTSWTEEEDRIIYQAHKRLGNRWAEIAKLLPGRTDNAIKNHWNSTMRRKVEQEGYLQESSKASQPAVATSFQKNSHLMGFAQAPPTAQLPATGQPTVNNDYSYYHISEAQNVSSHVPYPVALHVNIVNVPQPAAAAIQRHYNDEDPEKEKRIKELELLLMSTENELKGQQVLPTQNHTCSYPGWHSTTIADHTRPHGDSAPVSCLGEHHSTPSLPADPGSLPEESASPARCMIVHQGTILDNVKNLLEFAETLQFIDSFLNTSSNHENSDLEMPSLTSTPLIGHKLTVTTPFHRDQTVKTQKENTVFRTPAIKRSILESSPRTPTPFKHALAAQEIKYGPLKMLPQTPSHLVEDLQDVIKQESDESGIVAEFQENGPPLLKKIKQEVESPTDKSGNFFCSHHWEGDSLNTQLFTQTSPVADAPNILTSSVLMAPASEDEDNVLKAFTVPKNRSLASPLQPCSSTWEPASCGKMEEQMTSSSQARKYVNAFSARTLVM
Sequence of Myc proto-oncogene protein (Homo sapiens) (P01106 whole entry, looked up, the tested form may be a part): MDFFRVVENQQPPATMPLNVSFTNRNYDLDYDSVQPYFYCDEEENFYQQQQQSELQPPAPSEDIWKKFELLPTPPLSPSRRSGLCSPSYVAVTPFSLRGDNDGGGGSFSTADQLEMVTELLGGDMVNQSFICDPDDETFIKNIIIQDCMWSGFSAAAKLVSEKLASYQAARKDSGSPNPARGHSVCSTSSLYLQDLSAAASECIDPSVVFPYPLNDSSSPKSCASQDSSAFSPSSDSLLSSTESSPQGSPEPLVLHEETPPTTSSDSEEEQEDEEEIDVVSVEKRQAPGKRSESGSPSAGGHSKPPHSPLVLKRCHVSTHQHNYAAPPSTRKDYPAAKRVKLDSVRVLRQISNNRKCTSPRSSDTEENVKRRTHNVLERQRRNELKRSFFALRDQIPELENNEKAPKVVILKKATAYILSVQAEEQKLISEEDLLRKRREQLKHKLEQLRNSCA
Sequence of Bile acid receptor (Homo sapiens) (Q96RI1 whole entry, looked up, the tested form may be a part): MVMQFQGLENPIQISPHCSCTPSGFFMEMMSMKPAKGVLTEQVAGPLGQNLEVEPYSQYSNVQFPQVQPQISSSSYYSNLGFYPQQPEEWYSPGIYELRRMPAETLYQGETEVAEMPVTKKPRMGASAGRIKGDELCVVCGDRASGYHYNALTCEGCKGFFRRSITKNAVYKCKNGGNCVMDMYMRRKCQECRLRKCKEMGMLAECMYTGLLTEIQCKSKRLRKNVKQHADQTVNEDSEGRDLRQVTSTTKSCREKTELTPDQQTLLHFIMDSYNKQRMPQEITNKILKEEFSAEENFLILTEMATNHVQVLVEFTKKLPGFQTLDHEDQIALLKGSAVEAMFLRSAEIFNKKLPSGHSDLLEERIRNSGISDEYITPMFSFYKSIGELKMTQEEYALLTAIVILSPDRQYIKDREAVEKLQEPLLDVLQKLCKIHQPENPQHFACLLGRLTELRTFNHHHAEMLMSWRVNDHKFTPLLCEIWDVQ
Sequence of Nuclear receptor subfamily 4 group A member 2 (Homo sapiens) (P43354 whole entry, looked up, the tested form may be a part): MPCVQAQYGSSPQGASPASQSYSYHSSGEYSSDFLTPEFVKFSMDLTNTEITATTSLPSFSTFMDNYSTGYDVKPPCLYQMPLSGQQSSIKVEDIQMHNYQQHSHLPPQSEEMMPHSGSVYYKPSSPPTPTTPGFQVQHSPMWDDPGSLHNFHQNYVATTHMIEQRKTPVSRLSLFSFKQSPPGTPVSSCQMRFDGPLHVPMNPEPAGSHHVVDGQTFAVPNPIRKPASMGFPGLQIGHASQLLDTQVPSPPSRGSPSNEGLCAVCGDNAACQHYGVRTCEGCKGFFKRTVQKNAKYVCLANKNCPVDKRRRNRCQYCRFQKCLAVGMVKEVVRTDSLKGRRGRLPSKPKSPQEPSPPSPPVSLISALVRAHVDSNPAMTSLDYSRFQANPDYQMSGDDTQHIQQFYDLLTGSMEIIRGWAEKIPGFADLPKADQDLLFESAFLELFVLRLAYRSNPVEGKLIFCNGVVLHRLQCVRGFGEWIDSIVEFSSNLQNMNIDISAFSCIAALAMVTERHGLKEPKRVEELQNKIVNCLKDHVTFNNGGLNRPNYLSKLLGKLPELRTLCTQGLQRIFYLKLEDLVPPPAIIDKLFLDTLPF

CCCCNC(=O)OCC#CI
inactive: [1] | [2] | [3] | [4] | [6] | [7] | [8] | [9] | [10] | [11] | [12]
active: [5] 64.2 µM | [9] 26.4 µM | [10] 27.6 µM | [11] 29.9 µM | [12] 33.5 µM | [13] 11.6 µM and 21.2 µM | [14] 13.4 µM and 12.9 µM | [15] 16.2 µM and 20.8 µM | [16] 17.3 µM and 15.1 µM

OC(c1ccc(Cl)cc1)(c1cncnc1)c1ccccc1Cl (stereo unspecified)
inactive: [1] | [3] | [4] | [5] | [6] | [17] | [18] | [7] | [8] | [9] | [10] | [11] | [12] | [13] | [15] | [16]
active: [9] 12.5 µM | [10] 12.8 µM | [11] 26.3 µM | [14] 17.4 µM

CC1COC(Cn2cncn2)(c2ccc(Oc3ccc(Cl)cc3)cc2Cl)O1 (stereo unspecified)
active: [10] 1.88 µM | [11] 2.45 µM | [13] 31.5 µM | [14] 28.4 µM | [15] 29.8 µM | [16] 32.9 µM
not listed: [5] | [18]
inactive: all other assays above
